Source: PubChem
AmpC inh detg: inhibitors of E. coli AmpC beta-lactamase with detergent. AmpC hydrolysis of nitrocefin, absorbance 480 nm, 0.01% Triton. 370,000 tested, 0.041% active. Potency, µM (titrated, usually from 114 µM), for the others: at the top dose activity change, negative = inhibition, actives largely listed as inhibitors. P00811;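 note: 0% = no-compound wells and -100% = no-enzyme wells; nearly all actives have a fitted effect of over 25% in size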
Target sequence (P00811 whole entry, looked up): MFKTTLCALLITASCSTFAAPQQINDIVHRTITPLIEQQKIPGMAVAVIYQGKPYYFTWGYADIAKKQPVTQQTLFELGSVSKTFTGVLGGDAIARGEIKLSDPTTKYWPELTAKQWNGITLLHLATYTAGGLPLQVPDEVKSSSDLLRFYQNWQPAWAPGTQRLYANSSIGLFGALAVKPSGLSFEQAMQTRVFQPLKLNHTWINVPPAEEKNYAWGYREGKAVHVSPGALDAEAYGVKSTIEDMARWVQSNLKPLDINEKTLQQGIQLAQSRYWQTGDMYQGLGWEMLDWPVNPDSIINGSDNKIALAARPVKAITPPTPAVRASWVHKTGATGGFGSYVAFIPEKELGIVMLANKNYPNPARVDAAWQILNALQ
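20 mM phosphate pH 7.0 + 0.01% (detergent screen) or 0.0001% Triton X-100; 5.3 nM AmpC reagent; cpd preinc 15 min RT; nitrocefin (800 uM stock) to start; A480 q20 s × 4 min; Activity was normalised to no-enzyme and no-compound control wells.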
SARS PLP yeast: SARS-CoV PLP inhibition in yeast. Potency, µM (highest dose often 32.9 µM), inactives show at the highest dose activity, positive = growth rescue, most hits filed as activators. AID 485353. S. cerevisiae expressing SARS-CoV PLpro, growth rescue. 330,000 tested, 0.19% active; calls by dose curve; note: 0% is about no effect; nearly all actives have a fitted effect of over 55% in size
Pf growth 48h: P. falciparum growth inhibition at 48 hours (one generation); P. falciparum luciferase growth in erythrocytes, 48 h; Potency, µM (doses to about 28.7 µM), for the others: top-dose activity change, negative = inhibition, hits mostly inhibitors; 310,000 tested, 5.9% active; AID 504832; note: % is set by controls: 0 for no effect and ±100 for the full control effect
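First compound was added to culture medium, then infected red cells at 0.1% parasitemia and 2% hematocrit (final). After incubation at 37 C under 5% CO2, luciferase detection reagent was dispensed and light output recorded.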
Sm TGR block: inhibitors of Schistosoma mansoni thioredoxin glutathione reductase; purified TGR, DTNB reduction, TNB absorbance 405 nm; AID 485364; Q962Y6; 360,000 tested, 3% active; Potency, µM (doses to about 114 µM), inactives show at the top dose activity change, negative = inhibition, most hits filed as inhibitors; note: % is set by controls: 0 for no effect and ±100 for the full control effect; nearly all actives have a fitted effect of over 60% in size
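First, TGR (20 nM dispensed) and NADPH were mixed with compound. Second, a 15 min room-temperature incubation followed. Third, further NADPH and then DTNB were added to start the reaction. Finally, TNB absorbance was monitored kinetically.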
AmpC inh no detg: AmpC beta-lactamase inhibition without detergent | P00811 | AmpC nitrocefin hydrolysis, absorbance 480 nm, 0.0001% Triton | Potency, µM (titrated, usually from 57.1 µM), for the others: top-dose activity change, negative = inhibition, hits mostly inhibitors | 330,000 tested, 0.52% active | AID 485341;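 note: plate controls were no compound for no effect and no enzyme for full effect; nearly all actives have a fitted effect of over 20% in size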
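20 mM phosphate pH 7.0 + 0.01% (detergent screen) or 0.0001% Triton X-100; 5.3 nM AmpC reagent; cpd preinc 15 min RT; nitrocefin (800 uM stock) to start; A480 q20 s × 4 min; Activity was normalised to no-enzyme and no-compound control wells.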
Pf growth 96h: inhibits malaria parasite growth, 96 h | P. falciparum luciferase reporter growth, 96 h | Potency, µM (titrated, usually from 28.7 µM), for inactives: at the top dose activity change, negative = inhibition, actives largely listed as inhibitors | 320,000 tested, 6.9% active; note: % is set by controls: 0 for no effect and ±100 for the full control effect
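Luminescence readout: decreased luciferase signal marks inhibited growth of reporter-expressing P. falciparum in infected red cells (2% hematocrit, 0.05% parasitemia final), exposed to compound two generations (96 h, 37 C, 5% CO2).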
Starred values were filed as active, the others as inactive; ? = inconclusive; nt = not tested or not shown. Sampled rows, rich in hits. Any-hit rate of the full collection: about 12%. Unless noted, calls come from the whole dose curve; as a rule, active = well fitted curve in the direction sought with a large enough effect; inconclusive = small, poorly fitted or top-dose-only effect, or another doubt; inactive = no such curve, though single readings can be large; an effect the other way counts as inactive or inconclusive. Potency is the fitted concentration of half-maximal effect.

SMILES	AmpC inh detg	SARS PLP yeast	Pf growth 48h	Sm TGR block	AmpC inh no detg	Pf growth 96h
Cc1ccc(NC2=CC(c3ccccc3F)N(c3ccc(C)cc3)C2=O)cc1 (stereo not drawn)	0%	nt	nt	?	nt	nt
OC(CN1CCCCC1)Cn1c2ccc(Cl)cc2c2cc(Cl)ccc21 (stereo not drawn)	3%	0%	1.9µM*	0%	116%	?
Cc1cc(C)c2[nH]c(=O)c(C(c3nnnn3C3CCCC3)N3CCOCC3)cc2c1 (stereo not drawn)	-12%	7%	3%	-11%	6%	?
O=C(NCC(c1ccco1)N1CCCC1)c1ccc(Cl)cc1 (stereo not drawn)	-8%	-7%	nt	-14%	-10%	0.93µM*
Cc1ccc(/C=N/Nc2ccnc3cc(Cl)ccc23)c(C)c1	0%	-57%	0.21µM*	-12%	-23%	?
COC(=O)Nc1ccc2c(c1)N(C(=O)CCN1CCN3CCCC3C1)c1ccccc1CC2 (stereo not drawn)	-6%	5%	-28%	-8%	18%	?
COc1ccc(NC(=O)Cn2c(=O)n(CCC(=O)NCCc3ccc(OC)c(OC)c3)c(=O)c3ccccc32)cc1Cl	19%	nt	nt	5%	nt	nt
Oc1ccc(Br)cc1-c1nc2cnccn2c1NC1CCCC1	-14%	-36%	2.6µM*	4%	5%	-4%
CCOC(=O)C1CCN(C(=O)c2ccc(CNS(=O)(=O)c3ccc(OC)cc3)cc2)CC1	7%	-2%	-7%	0%	210%	?
CC1(C)C(=O)OC(c2cc(Br)ccc2O)C(C)(C)C1=O (stereo not drawn)	0%	11%	12µM*	2%	-20%	31%
O=C(Nc1ccon1)c1ccc(OC2CCCC2)cc1	-14%	-11%	-14%	-1%	-36%	5.2µM*
O=C(Nc1cccc([N+](=O)[O-])c1)c1ccc2nsnc2c1	2%	1%	4%	-11%	-38%	13µM*
CCOc1ccccc1N1CCN(C(=O)CCCN2C(=O)c3cccc4cccc(c34)C2=O)CC1	1%	-19%	?	4%	171%	9.3µM*
CN(C)C(=O)c1ccc(NC(=O)Cn2nnnc2-c2ccccc2F)cc1	16%	nt	nt	5%	nt	nt
CN(C)S(=O)(=O)c1cccc(C(=O)Nc2ccccc2)c1	0%	0%	31%	-2%	-21%	20%
COc1ccc(CCC(C)N2CCC(Oc3ccc(C(=O)N4CCCC4)cc3)CC2)cc1 (stereo not drawn)	7%	8%	12µM*	28µM*	86%	?
COc1ccc(CC(C(=O)Nc2ccc(OC)cc2)c2nn[nH]n2)cc1 (stereo not drawn)	-9%	2%	4%	-18%	-4%	?
CCOC(=O)CCc1c(C)nc(SCCCn2c(=O)[nH]c3ccccc32)c(C#N)c1C	-13%	-2%	?	4%	-13%	-1%
COc1ccc(/C=C/C(=O)Nc2ccc(N3CCOCC3)cc2)cc1	?	21%	-21%	-11%	-42%	34%
CCOC(=O)c1sc(=S)n(Cc2ccccc2)c1C	6%	-1%	-15%	1%	-19%	-15%
CCOC(=O)C1CCN(C(=O)CCc2ccccc2)CC1	-7%	3%	10%	89µM*	3%	1%
CCCC(=O)OCC(=O)c1[nH]c(C)c(C(C)=O)c1C	?	0%	?	-1%	-22%	-5%
COc1ccc(-c2nn(-c3ccccc3)cc2C(=O)NC(=S)N2CCOCC2)cc1OC	0%	-11%	95%	2%	-16%	-11%
O=C(Cc1ccccc1)Nc1cccc(N2C(=O)C=CC2=O)c1	?	-79%	-2%	0.45µM*	-30%	-25%
Cc1ccc(Cc2cnc(NC(=O)c3ccco3)s2)cc1	2%	-18%	201%	-6%	-12%	nt
